Source: PubChem (National Center for Advancing Translational Sciences (NCATS))
TCR act: activators of T cell receptors; primary human leukocytes, anti-CD3, IL-2 HTRF, 48 h; Potency, µM (doses to about 9.22 µM), most hits filed as activators; 330,000 tested, under 10 active
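Human primary leukocytes + a-CD3 beads + cpd, 48 hr; IL-2 in supernatant by HTRF (ex 320nm / em 665nm). No co-stimulatory signal supplied.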
Nrf2 activator: activates Nrf2 signaling; AREc32 ARE-luciferase reporter (MCF7-derived line), luminescence, 24 h; Potency, µM (titrated, usually from 46.1 µM), most hits filed as activators; 0.31% of 410,000 active; AID 624171; also: nearly all actives have a fitted effect of over 65% in size
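Luciferase luminescence (Steady-Glo, 30 min at room temperature) served as the read-out of ARE activation in AREc32 cells treated with compounds for 24 hr at 37 deg C.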
CCT chaperon mod: cytosolic chaperonin activity modulation; purified chaperonin ATPase assay, HTRF ADP detection, 30 min; activity change, % (concentration not given with the values), hits read low; 0.3% of 360,000 active; AID 651819; in the data active = activity change below about -30%
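We incubate TRiC, 40 or 20 nM final, with library compounds at 76 uM and 10 uM ATP for 30 min at 37 °C. ADP formed is detected with Transcreener HTRF reagents after 30 min at room temperature.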
A-T KAP1 phos: potential ataxia-telangiectasia treatment. AID 485349. Potency, µM (titrated, usually from 57.5 µM), actives largely listed as activators. F2112 A-T fibroblasts, KAP-1 phosphorylation AlphaLISA; neocarzinostatin DNA damage 30 min before lysis. 0.19% of 320,000 active; also: nearly all actives have a fitted effect of over 45% in size
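ATM-like activity read as KAP-1 phosphorylation via AlphaLISA donor/acceptor antibody pairs after lysis and 6 hr at 25C. Cells were ATM-null patient fibroblasts (F2112, hTERT), dosed 60 min, then exposed to the DSB inducer NCS for 30 min.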
Nrf2 inh: blocks Nrf2 signaling; 2.1% of 360,000 active; A549 ARE-Fluc reporter, luciferase luminescence, 18-24 h; Potency, µM (doses to about 46 µM), usual class: inhibitors; also: nearly all actives have a fitted effect of over 60% in size
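A549 ARE_Fluc cells (5000/well, 5% FBS OPTI-MEM) pre-incubated 2 h, then treated with compounds 18-24 h at 37C/5% CO2 in concentration-response. CellTiter-Fluor viability read first; BugLite luciferase luminescence after 15 min at room temperature gives Nrf2 activity.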
A549 viability: A549 cytotoxicity, counter-screen for Nrf2 inhibitors | A549 ARE-Fluc cells, CellTiter-Fluor viability, 18-24 h | Potency, µM (doses to about 46 µM), hits mostly inhibitors | 0.16% of 390,000 active | AID 504648
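Cytotoxicity counterscreen: CellTiter-Fluor fluorescence was measured in A549 ARE_Fluc cells after 18-24 h of compound exposure in a concentration series. The subsequent BugLite luminescent read reports ARE-luciferase activity.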
A number is an active result; – = inactive; ? = inconclusive; · = no result given; [ ] = another dose, or the depositor's remark. In the library only some 2.6% were active in any assay of this set; here they are far more common. Unless noted, calls follow the shape of the dose curve; as a rule, active = well fitted curve in the direction sought with a large enough effect; inconclusive = small, poorly fitted or top-dose-only effect, or another doubt; inactive = no such curve, though single readings can be large; an effect the other way counts as inactive or inconclusive.

SMILES	TCR act	Nrf2 activator	CCT chaperon mod	A-T KAP1 phos	Nrf2 inh	A549 viability
CC(=O)C1=C(C)NC(SCC(=O)c2ccc(Cl)c(Cl)c2)=C(C#N)C1c1ccco1 (stereo not given)	–	–	–	–	?	–
Cc1ccc(-c2c(C(=O)N/N=C/c3cccs3)nnn2-c2nonc2N)cc1	–	–	–	–	–	–
O=C(CN(Cc1ccco1)C(=O)CNS(=O)(=O)c1ccc(F)cc1)NCc1ccco1	–	–	–	–	–	–
CCn1c(=O)cc(SCC(=O)Nc2ccc(OC)c(OC)c2)c2ccccc21	–	–	–	–	16.4µM	–
COCCn1c(=O)[nH]c2cc(C(=O)N3CCN(Cc4ccc5c(c4)OCO5)CC3)ccc2c1=O	–	–	–	·	12µM	–
COc1cc2nc(CN3CCN(S(=O)(=O)c4ccc(Cl)cc4)CC3)[nH]c(=O)c2cc1OC	–	–	–	–	23µM	–
COc1ccc(-n2c3c(cc(C#N)c2=O)C(=O)CCC3)cc1	·	–	-34	–	–	–
Cc1ccc(CNc2nccn(-c3cc(C)cc(C)c3)c2=O)cc1	·	–	·	·	?	–
CCOc1ccccc1NC(=O)CSc1ccc(-c2sc(C)nc2C)nn1	–	–	–	–	21µM	–
Cc1ccccc1OCC(=O)Nc1ccc2c(c1)C(=O)c1ccccc1C2=O	–	–	–	–	15µM	?
FC(F)(F)c1ccccc1Cc1c(-c2cccc(Br)c2)nc2c3ccccc3ccn12	·	13µM	–	·	·	·
COc1ccc(NS(=O)(=O)c2ccc(N3CCOCC3)c(NC(=O)c3cccc(F)c3)c2)cc1	–	–	–	–	?	–
O=C(/C=C/c1ccccc1[N+](=O)[O-])N1CCc2ccccc2C1	–	8.9µM	–	–	–	–
COc1ccc(S(=O)(=O)N2CCN(C)CC2c2ccccc2)cc1OC (stereo not given)	–	–	–	–	–	–
CCCc1ccc(C(C)NC(=S)NCc2ccc(F)cc2)cc1 (stereo not given)	–	–	–	–	?	–
CC(C)(C)c1ccc(-n2ncc3c2CCCC3NC(=O)C2=NNC(=O)CC2)cc1 (stereo not given)	–	–	–	–	8.2µM	–
CCOCCc1nn2c(=O)cc(COC(=O)COc3ccccc3Cl)nc2s1	·	–	·	·	?	–
CN1C(C(=O)NCC2CC2)CC2Cn3c(nc4cc(Cl)c(Cl)cc43)C21 (stereo not given)	–	–	–	35µM	–	–
Cc1ccc(NC(=O)c2sc3ncnc(N4CCN(c5ccccn5)CC4)c3c2C)c(C)c1	–	–	–	–	?	–
CCc1sc2nc(SCC(=O)Nc3cc(C)on3)n(-c3cccc(OC)c3)c(=O)c2c1C	–	–	-36.1	–	?	?
Cc1ccc(N=C2NC(=O)/C(=C/c3cn(C)c4ccccc34)S2)cc1C	–	–	–	–	23µM	–
Cc1ccc(OCC(=O)Nc2ccc(N3CCN(C(=O)c4ccco4)CC3)cc2)cc1C	·	–	–	–[11.5 µM]	?	–
O=C(CCN=C1NS(=O)(=O)c2ccccc21)Nc1ccc(F)cc1Cl	·	–	–	–	9.2µM	–
O=C(C[C@H]1C[C@H](C(=O)N2CCCCC2)[C@@]2(CCc3ccccc3)c3[nH]c4cc(-c5ccco5)ccc4c3CCN2C1=O)NCCC1=CCCCC1	–	–	-89.1	–	–	–
O=C(CCn1nc(-c2ccccc2)c2ccccc2c1=O)Nc1cccnc1	–	–	–	–[11.5 µM]	–	–
SMILES	TCR act	Nrf2 activator	CCT chaperon mod	A-T KAP1 phos	Nrf2 inh	A549 viability
COc1ccc(-c2ccc([C@H]3[C@@H]4C=CCC[C@@]4(C)C(=O)N3Cc3ccccc3)c(F)c2)cc1OC	–	–	–	–	20.6µM	–
CC1=C(c2ccc(Cl)cc2)S(=O)(=O)N=C1N1CCN(c2cccc(C)c2)C(C)C1 (stereo not given)	·	–	·	·	23.1µM	–
CC(=O)c1c(C(C)=O)c(C)n(-c2ccc(C)c(NC(=O)c3ccccc3Cl)c2)c1C	·	–	–	–	15µM	–
CCOC(=O)c1cc2c(=O)n3ccccc3nc2n(Cc2ccco2)c1=NC(=O)c1cccc(F)c1	·	–	·	·	–[9.27 µM]	–
Cn1ncc2c(N3CCN(c4cccc(Cl)c4)CC3)ncnc21	·	–	·	·	·	–
Cc1nnsc1C(=O)NC1CCCc2c1cnn2-c1cc(F)cc(F)c1 (stereo not given)	–	–	–	–	?	–
O=C(c1cccc(Cl)c1Cl)N(Cc1ccco1)Cc1cccs1	·	·	·	·	–	–
c1ccc(-c2cn3nc(-c4ccccc4)c(-c4ccccc4)nc3n2)cc1	–	–	–	–	?	?
COC(=O)c1ccc(S(=O)(=O)N2CCN(CCO)CC2)n1C	–	–	–	–	–	–
Cc1ccc(S(=O)(=O)N(C)C)cc1NC(=O)CN1CCN(Cc2ccccc2)CC1	–	–	–	–	–	–
COc1ccc2c(C)c(CC(=O)NCCc3ccccc3)c(=O)oc2c1OC	·	–	·	·	–	–
COc1ccc(NC(=O)C23CCC(C)(C(=O)O2)C3(C)C)cc1 (stereo not given)	–	–	–	–	–	–
COc1ccccc1-n1c(=S)sc2c(=O)n(Cc3ccco3)c(SC)nc21	·	–	–	–	8.2µM	–
Cc1ccn2c(-c3csc(NCc4ccco4)n3)c(C)nc2c1	–	–	–	–	23µM	–
O=C(NCCc1c[nH]c2ccccc12)C(=O)c1c[nH]c2ccccc12	–	–	-86.6	–	–	–
COc1ccc(-c2n[nH]c3c2C(c2ccccn2)N(C)C3=O)cc1 (stereo not given)	·	–	·	·	–	–
O=C(Nc1cccc(C(F)(F)F)c1)C1CCN(S(=O)(=O)c2ccc(N3CCCC3=O)cc2)CC1	–	–	–	–	13µM	?
COc1cccc(C2=Nn3c(nnc3-c3ccccc3OC)SC2)c1	·	·	·	·	–	–
O=C(CC(=O)c1ccccc1)Nc1ccccc1C(F)(F)F	–	–	–	–	16µM	–
CC[n+]1c(C)cc2c(sc3ccccc32)c1C	–	–	–	–	?	–
Cc1ccc(-c2nnc(SCC(=O)Nc3sc(C)c(C)c3C#N)n2C)cc1	–	–	–	·	–	–
COc1ccc(Cn2c3ccc(OC)cc3c3nc4ccccc4nc32)cc1	–	–	–	–	–	–
CN(C)c1ccc(CNC(=O)CN2C(=O)CSc3ccc(S(=O)(=O)N4CCCC4)cc32)cc1	·	–	·	·	–	–
CC(=O)[C@@]1(O)CC[C@H]2[C@@H]3CCC4=CC(=O)CC[C@]4(C)[C@H]3[C@@H](O)C[C@@]21C	–	–	–	–	?	–
NC1=C(Br)C(=O)c2ncccc2C1=O	–	–	–	·	10.3µM	16.4µM
